Assay [1] deals with T1, Ephrin type-B receptor 1 (Homo sapiens) (UniProt P54762).
T1 sequence (whole entry): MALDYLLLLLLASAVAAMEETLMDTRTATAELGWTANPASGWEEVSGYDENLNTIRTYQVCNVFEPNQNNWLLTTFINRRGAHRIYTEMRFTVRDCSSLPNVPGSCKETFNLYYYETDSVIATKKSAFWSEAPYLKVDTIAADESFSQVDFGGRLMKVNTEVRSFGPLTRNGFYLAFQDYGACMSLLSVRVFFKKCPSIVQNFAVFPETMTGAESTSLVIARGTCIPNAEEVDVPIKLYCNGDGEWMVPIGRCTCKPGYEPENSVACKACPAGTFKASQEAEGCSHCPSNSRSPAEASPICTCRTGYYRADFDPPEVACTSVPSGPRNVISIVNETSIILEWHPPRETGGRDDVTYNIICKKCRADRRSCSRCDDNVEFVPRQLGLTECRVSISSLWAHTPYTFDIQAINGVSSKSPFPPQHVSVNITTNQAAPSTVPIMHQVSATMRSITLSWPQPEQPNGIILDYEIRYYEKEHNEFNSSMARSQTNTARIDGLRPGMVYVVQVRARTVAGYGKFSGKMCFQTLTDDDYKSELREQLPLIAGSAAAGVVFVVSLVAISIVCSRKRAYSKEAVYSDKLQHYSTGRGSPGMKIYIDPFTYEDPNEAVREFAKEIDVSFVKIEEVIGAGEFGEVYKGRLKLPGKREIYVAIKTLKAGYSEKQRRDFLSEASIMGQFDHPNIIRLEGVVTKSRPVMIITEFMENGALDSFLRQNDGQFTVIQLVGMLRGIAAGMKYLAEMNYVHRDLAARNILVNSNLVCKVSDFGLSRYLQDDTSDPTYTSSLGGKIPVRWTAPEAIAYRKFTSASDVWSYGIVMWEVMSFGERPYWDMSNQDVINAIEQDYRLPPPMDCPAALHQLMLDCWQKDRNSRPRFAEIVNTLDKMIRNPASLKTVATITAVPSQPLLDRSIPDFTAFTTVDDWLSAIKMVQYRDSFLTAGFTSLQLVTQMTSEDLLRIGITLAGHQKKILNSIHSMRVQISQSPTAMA
The note with it: at 10 µM.

In assay [2] the target is T2, Ephrin type-B receptor 2 (Homo sapiens) (UniProt P29323).
T2 sequence (whole entry): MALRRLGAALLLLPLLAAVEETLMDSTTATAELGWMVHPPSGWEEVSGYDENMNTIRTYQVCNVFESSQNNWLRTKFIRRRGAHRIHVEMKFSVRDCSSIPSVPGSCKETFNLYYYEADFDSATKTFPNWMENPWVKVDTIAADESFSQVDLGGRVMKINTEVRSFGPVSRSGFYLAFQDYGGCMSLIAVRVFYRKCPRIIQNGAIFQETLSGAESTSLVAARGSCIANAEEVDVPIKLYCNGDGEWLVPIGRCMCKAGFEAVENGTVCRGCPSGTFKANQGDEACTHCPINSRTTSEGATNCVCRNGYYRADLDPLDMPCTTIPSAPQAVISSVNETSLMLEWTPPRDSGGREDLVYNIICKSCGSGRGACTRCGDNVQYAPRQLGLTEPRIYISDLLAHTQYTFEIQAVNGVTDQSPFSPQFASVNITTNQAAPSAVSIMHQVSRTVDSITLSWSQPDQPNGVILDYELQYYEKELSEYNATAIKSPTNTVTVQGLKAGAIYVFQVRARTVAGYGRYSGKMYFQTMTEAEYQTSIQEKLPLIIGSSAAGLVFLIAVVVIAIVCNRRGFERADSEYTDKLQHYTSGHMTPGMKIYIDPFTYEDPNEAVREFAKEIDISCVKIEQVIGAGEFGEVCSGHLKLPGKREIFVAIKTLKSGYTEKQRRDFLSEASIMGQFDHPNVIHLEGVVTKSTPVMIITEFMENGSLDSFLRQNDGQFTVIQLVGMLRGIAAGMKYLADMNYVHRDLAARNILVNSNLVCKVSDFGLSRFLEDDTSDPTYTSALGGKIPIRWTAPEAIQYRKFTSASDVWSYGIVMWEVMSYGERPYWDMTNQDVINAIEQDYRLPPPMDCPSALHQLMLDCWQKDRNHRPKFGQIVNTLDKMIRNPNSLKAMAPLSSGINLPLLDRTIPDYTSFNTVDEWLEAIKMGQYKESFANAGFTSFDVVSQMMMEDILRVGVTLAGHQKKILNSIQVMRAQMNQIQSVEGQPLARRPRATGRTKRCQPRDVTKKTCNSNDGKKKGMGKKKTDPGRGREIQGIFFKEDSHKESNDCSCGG
The note with it: at 1 µM.

The target of assay [3] is T2, Ephrin type-B receptor 2 (Homo sapiens). As to conditions: at 10 µM; call rule not given here.
Assay [4] addresses T3, Ephrin type-B receptor 3 (Homo sapiens) (UniProt P54753).
T3 sequence (whole entry): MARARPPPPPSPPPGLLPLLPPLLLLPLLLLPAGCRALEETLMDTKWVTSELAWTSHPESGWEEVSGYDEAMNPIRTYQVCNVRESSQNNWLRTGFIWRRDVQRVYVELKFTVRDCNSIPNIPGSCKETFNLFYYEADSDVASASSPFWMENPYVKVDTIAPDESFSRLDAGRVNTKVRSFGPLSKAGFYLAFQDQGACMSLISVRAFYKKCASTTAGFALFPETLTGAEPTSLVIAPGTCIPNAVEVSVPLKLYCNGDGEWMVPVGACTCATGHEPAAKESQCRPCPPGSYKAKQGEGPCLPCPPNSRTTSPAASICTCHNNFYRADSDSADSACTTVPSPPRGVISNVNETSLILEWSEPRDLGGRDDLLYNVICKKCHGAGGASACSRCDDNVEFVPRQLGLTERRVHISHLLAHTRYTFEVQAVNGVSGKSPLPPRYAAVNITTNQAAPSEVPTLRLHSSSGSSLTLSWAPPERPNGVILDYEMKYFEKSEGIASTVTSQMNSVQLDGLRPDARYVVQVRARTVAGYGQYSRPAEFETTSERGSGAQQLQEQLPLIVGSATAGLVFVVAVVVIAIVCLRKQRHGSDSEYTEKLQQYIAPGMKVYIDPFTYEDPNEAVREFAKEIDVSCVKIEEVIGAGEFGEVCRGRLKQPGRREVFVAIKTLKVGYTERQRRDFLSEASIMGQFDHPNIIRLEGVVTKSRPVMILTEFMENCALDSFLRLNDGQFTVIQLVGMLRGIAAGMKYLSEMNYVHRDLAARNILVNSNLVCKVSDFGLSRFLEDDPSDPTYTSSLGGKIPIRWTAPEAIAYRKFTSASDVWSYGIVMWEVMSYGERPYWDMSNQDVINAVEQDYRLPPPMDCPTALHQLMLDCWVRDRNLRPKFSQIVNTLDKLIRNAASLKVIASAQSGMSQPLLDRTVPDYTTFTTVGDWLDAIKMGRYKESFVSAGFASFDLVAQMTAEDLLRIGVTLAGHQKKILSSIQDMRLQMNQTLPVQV
As to conditions: at 1 µM.

In assay [5] the target is T3, Ephrin type-B receptor 3 (Homo sapiens). The note with it: at 10 µM.
Assay [6] concerns the target T4, Ephrin type-B receptor 4 (Homo sapiens) (UniProt P54760).
T4 sequence (whole entry): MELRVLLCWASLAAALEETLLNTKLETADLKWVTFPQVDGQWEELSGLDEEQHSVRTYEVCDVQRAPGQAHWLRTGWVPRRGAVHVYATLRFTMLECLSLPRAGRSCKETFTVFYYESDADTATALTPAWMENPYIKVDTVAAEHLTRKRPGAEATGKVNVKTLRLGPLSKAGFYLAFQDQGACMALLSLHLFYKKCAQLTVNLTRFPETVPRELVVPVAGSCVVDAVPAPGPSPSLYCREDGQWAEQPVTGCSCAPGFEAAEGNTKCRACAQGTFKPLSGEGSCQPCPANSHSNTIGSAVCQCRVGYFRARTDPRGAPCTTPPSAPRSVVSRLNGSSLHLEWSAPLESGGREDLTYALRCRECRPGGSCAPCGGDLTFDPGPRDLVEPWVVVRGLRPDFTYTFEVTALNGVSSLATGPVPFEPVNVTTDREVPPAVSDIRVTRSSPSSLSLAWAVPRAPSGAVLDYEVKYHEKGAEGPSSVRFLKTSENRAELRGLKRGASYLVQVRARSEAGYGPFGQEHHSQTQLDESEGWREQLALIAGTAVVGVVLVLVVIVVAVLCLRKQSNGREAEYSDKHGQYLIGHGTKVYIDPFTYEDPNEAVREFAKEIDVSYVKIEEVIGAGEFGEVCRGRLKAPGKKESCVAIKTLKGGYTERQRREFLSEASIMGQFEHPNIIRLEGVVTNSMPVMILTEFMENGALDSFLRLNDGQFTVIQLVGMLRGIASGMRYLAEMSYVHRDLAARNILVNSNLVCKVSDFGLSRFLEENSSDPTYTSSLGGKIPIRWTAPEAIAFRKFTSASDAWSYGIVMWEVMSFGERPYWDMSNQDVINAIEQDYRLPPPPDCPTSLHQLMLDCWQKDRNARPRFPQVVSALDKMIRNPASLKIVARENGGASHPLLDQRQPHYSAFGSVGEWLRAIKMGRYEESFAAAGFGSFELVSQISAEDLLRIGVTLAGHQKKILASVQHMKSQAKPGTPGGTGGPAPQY
As to conditions: at 1 µM.

Assay [7] concerns the target T4, Ephrin type-B receptor 4 (Homo sapiens). The note with it: at 10 µM.
Assay [8] concerns the target Receptor tyrosine-protein kinase erbB-4 (Homo sapiens) (UniProt Q15303). The note with it: at 1 µM.
For assay [9] the target is unchanged. As to conditions: at 10 µM.
The target in assay [10] is Focal adhesion kinase 1 (Homo sapiens) (UniProt Q05397). The note with it: at 1 µM.
Focal adhesion kinase 1 (Homo sapiens), sequence (Q05397 2-1052 limits assumed): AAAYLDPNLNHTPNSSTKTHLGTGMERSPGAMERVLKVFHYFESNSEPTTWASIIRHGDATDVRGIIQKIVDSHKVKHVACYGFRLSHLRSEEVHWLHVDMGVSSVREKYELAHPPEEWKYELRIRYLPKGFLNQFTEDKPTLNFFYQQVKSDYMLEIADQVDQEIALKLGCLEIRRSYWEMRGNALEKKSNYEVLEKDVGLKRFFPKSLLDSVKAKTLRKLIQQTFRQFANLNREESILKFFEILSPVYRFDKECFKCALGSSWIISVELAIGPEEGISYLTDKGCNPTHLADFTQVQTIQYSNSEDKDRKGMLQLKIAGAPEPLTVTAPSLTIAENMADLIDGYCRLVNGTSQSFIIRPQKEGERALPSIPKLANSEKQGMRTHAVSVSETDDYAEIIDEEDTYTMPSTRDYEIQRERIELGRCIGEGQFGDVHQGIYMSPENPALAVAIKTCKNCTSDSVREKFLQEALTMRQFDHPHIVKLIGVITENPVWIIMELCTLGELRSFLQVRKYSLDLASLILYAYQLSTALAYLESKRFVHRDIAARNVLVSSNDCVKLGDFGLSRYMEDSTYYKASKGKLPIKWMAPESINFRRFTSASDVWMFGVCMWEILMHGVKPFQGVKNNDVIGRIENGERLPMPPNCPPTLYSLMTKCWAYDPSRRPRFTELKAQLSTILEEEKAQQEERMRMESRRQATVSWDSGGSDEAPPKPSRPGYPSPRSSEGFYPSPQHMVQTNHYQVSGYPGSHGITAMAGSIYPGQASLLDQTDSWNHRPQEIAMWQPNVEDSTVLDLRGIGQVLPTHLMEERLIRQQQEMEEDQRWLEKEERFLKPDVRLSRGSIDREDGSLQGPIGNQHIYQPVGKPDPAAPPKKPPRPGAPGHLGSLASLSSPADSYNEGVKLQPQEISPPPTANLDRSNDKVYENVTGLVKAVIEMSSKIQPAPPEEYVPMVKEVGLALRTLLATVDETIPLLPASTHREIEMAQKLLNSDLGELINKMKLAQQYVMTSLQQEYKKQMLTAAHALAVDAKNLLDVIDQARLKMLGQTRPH

The source of these data is ChEMBL document CHEMBL2218924, “A broad activity screen in support of a chemogenomic map for kinase signalling research and drug discovery” (Biochem J, 2013).

Receptor tyrosine-protein kinase erbB-4 (Homo sapiens), sequence (Q15303 whole entry): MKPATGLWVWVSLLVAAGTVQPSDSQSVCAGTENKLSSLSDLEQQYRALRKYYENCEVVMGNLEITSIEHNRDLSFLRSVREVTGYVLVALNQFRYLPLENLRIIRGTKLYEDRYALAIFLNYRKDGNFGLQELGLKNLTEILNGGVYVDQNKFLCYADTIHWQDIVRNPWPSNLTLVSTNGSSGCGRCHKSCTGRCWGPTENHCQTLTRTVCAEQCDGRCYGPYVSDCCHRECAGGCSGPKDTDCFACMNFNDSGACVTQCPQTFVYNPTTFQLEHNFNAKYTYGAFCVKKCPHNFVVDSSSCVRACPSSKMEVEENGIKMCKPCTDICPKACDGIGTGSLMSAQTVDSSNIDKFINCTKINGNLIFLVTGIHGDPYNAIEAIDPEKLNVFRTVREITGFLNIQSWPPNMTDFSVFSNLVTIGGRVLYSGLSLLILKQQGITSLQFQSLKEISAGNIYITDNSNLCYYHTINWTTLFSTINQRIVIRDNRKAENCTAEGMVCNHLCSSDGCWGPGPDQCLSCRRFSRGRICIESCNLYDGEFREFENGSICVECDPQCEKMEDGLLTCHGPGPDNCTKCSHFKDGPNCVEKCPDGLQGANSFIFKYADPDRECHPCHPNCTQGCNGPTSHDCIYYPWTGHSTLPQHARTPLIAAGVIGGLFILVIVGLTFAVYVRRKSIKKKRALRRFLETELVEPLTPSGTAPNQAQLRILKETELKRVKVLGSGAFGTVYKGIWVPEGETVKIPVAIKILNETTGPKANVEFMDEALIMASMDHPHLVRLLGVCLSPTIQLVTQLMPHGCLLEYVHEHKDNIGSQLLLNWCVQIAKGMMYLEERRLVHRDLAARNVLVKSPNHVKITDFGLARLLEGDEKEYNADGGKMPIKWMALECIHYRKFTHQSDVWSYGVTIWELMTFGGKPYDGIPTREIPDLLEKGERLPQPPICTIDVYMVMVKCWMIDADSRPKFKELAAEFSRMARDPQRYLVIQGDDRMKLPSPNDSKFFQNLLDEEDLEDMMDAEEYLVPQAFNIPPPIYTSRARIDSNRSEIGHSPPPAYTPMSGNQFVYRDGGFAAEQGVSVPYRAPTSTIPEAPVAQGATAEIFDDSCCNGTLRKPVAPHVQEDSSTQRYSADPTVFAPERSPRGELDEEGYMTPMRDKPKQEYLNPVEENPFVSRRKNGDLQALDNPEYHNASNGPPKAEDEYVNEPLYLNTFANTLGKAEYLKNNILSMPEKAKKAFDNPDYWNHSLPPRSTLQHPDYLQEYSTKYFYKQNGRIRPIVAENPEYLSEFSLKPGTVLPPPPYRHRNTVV

As usually defined, the residual activity is the signal under treatment as a percentage of the control signal. As for `CC#CC(=O)Nc1cc2c(Nc3ccc(F)c(Cl)c3)ncnc2cn1`, the residual activity in assay [1] was 98%; in assay [2] it was 110%; in assay [3], 107%; in assay [4] it was 115% (inactive); in assay [5] it was 102%; in assay [6] it was 87%. The residual activity in assay [7] is 108%; in assay [8], 16%; in assay [9], 14%; in assay [10] it was 133%.
